Results: publication PMC7862700, “An all-to-all approach to the identification of sequence-specific readers for epigenetic DNA modifications on cytosine”

Assays:
Test in all cases: DAPPL (digital affinity profiling via proximity ligation, sequencing); 10 mM Tris-HCl pH 7.5, 50 mM NaCl, 1 mM DTT, 4% glycerol, room temperature, 30 min; GST-TFs on glutathione beads, 16-mer random dsDNA library, 0.1% formaldehyde crosslink after washing; high values mean tight binding
[1] = molecular target: T1, FLI1 (Homo sapiens, UniProt Q01543 1-452); settings: protein: recombinant; tags: N-terminal GST; dsDNA, one strand shown
T1 sequence: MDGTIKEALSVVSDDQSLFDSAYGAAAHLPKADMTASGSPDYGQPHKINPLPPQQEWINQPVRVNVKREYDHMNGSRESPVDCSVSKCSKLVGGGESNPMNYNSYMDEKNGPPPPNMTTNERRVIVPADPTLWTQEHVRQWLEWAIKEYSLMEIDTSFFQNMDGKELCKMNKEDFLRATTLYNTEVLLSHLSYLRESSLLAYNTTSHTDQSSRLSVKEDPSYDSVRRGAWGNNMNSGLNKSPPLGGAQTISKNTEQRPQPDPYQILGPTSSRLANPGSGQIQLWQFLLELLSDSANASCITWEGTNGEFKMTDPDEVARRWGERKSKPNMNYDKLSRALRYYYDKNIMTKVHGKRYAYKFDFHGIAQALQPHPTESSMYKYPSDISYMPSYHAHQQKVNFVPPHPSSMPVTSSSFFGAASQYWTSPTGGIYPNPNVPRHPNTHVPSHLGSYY
Outline: (§1)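 After expression in yeast as GST fusions, human transcription factors were bound to glutathione beads, DNA-barcoded and mixed with a tag-only sample. The pools were incubated with 200 nmole of a 16-mer random double-stranded DNA library in Tris/NaCl/DTT/glycerol buffer (30 min, room temperature), washed and crosslinked with 0.1% formaldehyde. Proximity ligation with BsaI/T4 ligase ran for 1 h at 37 °C, before PCR amplification and sequencing on an Illumina NextSeq500. Binding signal is a hexamer's read frequency for a factor divided by its frequency for the tag-only sample.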

[2] = molecular target: T2, ELK1 (Homo sapiens, UniProt P19419 1-428); settings: protein: recombinant; tags: N-terminal GST; dsDNA, one strand shown
T2 sequence: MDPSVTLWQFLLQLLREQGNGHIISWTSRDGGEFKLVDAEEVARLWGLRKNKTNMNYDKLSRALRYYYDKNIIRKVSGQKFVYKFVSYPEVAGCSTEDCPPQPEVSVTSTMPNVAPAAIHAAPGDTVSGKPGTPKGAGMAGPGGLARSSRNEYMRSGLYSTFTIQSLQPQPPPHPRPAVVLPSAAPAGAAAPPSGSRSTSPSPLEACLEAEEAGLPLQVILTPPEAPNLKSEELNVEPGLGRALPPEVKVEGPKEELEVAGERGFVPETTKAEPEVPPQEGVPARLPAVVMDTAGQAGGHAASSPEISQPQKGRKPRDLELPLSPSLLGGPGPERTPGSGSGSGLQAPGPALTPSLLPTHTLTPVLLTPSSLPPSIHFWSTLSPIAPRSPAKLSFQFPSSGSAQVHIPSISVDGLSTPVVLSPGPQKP
Outline: as §1

[3] = molecular target: T3, GABPA (Homo sapiens, UniProt Q06546 1-454); settings: protein: recombinant; tags: N-terminal GST; dsDNA, one strand shown
T3 sequence: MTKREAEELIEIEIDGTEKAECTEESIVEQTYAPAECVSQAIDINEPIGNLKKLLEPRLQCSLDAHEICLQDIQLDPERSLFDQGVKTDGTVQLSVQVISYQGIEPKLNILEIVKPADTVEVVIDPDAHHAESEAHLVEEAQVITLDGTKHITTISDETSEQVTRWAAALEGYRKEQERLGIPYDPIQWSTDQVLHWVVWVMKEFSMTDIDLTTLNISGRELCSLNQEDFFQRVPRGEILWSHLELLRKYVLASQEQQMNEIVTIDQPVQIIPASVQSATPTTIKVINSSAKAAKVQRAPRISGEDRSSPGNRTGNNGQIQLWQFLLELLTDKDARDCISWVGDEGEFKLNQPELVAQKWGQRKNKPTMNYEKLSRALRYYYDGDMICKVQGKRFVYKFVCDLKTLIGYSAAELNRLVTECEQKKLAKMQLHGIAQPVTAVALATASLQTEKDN
Outline: as §1

[4] = molecular target: T4, ERG (Homo sapiens, UniProt P11308 1-479); settings: protein: recombinant; tags: N-terminal GST; dsDNA, one strand shown
T4 sequence: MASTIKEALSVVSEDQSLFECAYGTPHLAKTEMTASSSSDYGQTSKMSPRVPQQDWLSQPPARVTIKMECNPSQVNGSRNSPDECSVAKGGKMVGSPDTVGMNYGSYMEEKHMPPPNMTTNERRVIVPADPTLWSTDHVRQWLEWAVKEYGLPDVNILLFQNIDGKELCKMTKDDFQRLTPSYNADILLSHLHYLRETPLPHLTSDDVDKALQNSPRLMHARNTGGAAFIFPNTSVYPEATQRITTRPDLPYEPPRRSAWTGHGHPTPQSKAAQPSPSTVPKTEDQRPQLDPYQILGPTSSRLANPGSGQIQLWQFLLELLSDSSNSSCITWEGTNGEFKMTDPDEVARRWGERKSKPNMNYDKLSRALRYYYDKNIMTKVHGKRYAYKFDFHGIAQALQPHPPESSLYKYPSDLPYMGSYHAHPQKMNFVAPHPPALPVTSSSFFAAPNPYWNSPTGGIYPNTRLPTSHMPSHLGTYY
Outline: as §1

[5] = molecular target: ELF1 (Homo sapiens, UniProt P32519 1-619); settings: protein: recombinant; tags: N-terminal GST; dsDNA, one strand shown
ELF1, sequence (P32519 whole entry): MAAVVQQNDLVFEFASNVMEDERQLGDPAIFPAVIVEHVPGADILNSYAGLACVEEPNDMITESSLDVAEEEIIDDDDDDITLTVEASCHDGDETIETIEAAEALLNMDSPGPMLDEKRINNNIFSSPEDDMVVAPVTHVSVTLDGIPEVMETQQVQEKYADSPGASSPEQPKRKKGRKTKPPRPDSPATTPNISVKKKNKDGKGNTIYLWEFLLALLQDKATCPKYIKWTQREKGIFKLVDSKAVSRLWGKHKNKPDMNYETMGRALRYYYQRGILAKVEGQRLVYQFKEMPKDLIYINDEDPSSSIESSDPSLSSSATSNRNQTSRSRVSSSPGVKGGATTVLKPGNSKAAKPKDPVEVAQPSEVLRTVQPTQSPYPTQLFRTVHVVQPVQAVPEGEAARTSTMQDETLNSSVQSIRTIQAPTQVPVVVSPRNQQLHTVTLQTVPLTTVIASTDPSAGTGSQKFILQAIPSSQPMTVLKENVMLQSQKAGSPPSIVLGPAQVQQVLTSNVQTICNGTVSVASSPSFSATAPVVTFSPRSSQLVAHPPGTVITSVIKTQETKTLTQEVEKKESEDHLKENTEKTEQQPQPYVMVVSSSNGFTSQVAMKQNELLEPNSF
Outline: as §1

[6] = molecular target: T5, EHF (Homo sapiens, UniProt Q9NZC4 1-300); settings: protein: recombinant; tags: N-terminal GST; dsDNA, one strand shown
T5 sequence: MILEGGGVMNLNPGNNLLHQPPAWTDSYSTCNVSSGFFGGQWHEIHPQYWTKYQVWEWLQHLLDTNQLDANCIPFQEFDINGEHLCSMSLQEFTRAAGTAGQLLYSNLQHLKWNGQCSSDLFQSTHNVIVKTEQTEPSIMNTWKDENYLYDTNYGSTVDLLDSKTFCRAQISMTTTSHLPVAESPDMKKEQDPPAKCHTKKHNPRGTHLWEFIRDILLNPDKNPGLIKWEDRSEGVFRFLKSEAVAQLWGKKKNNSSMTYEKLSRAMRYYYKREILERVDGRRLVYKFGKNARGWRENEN
Outline: as §1

[7] = molecular target: SPI1 (Homo sapiens, UniProt P17947 1-270); settings: protein: recombinant; tags: N-terminal GST; dsDNA, one strand shown
Outline: as §1

[8] = molecular target: SPIB (Homo sapiens, UniProt Q01892 1-262); settings: protein: recombinant; tags: N-terminal GST; dsDNA, one strand shown
SPIB, sequence (Q01892 whole entry): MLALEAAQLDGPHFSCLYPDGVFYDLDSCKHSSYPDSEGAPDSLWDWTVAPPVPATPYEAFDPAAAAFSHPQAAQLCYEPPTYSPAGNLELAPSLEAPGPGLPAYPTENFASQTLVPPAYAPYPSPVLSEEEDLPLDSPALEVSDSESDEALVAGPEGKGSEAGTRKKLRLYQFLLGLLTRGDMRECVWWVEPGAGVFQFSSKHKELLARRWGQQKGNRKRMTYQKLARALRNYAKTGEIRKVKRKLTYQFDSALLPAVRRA
Outline: as §1

[9] = molecular target: T6, ELK3 (Homo sapiens, UniProt P41970 1-407); settings: protein: recombinant; tags: N-terminal GST; dsDNA, one strand shown
T6 sequence: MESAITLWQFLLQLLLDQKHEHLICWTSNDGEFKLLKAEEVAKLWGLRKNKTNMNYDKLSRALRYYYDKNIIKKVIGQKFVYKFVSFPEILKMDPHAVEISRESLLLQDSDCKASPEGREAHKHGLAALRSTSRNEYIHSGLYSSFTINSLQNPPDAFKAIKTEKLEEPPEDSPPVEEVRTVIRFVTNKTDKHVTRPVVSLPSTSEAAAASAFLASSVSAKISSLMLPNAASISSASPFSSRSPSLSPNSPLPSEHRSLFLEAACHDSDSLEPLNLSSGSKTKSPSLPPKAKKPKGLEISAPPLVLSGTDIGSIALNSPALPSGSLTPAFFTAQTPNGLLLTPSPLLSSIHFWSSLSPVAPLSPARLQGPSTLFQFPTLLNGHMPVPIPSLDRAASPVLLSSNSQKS
Outline: as §1

[10] = molecular target: T7, FEV (Homo sapiens, UniProt Q99581 1-238); settings: protein: recombinant; tags: N-terminal GST; dsDNA, one strand shown
T7 sequence: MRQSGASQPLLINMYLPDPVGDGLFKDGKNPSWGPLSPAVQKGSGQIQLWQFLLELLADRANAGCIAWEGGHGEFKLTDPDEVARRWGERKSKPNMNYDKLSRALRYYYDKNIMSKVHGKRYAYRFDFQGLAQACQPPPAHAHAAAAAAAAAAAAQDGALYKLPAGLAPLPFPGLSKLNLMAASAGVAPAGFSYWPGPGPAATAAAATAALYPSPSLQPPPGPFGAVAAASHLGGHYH
Outline: as §1

[11] = molecular target: ETV5 (Homo sapiens, UniProt P41161 1-510); settings: protein: recombinant; tags: N-terminal GST; dsDNA, one strand shown
ETV5, sequence (P41161 whole entry): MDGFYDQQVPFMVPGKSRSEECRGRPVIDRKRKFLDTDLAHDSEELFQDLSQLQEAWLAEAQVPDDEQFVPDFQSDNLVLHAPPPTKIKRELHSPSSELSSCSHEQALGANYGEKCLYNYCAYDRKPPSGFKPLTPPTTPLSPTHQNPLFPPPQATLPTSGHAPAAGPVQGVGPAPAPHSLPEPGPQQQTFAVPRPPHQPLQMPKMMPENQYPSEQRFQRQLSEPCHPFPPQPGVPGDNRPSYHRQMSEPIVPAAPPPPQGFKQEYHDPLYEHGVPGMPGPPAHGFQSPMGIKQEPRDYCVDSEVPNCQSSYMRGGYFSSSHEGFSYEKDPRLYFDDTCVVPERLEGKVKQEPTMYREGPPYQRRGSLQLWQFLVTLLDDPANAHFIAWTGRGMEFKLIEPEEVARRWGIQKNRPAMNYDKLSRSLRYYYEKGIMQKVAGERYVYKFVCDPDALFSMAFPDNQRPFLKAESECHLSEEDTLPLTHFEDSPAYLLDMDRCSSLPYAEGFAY
Outline: as §1

[12] = molecular target: HSF1 (Homo sapiens, UniProt Q00613 1-529); settings: protein: recombinant; tags: N-terminal GST; chain copies: 3; dsDNA, one strand shown
HSF1, sequence (Q00613 whole entry): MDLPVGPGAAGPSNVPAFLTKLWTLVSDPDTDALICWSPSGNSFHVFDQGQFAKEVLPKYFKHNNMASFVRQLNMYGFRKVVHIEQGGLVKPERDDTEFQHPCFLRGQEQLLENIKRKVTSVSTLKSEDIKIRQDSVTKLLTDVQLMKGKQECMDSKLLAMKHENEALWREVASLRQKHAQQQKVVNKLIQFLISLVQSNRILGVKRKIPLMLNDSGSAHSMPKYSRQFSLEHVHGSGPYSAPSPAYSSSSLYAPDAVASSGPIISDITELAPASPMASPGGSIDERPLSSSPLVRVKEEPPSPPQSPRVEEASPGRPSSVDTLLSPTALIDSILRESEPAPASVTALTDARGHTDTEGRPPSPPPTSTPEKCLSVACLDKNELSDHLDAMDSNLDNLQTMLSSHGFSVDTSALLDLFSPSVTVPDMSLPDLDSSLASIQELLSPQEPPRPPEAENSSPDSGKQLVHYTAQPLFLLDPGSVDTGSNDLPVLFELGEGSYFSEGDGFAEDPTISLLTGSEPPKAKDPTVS
Outline: as §1

[13] = molecular target: T8, SPIC (Homo sapiens, UniProt Q8N5J4 1-248); settings: protein: recombinant; tags: N-terminal GST; dsDNA, one strand shown
T8 sequence: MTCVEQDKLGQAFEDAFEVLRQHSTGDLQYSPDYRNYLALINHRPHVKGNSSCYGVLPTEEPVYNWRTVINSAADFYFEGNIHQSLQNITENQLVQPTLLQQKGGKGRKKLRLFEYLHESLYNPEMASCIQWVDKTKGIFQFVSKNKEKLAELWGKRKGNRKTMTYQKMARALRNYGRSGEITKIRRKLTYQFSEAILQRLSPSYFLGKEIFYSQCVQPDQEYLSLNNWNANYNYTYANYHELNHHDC
Outline: as §1

[14] = molecular target: ELF4 (Homo sapiens, UniProt Q99607 1-663); settings: protein: recombinant; tags: N-terminal GST; dsDNA, one strand shown
ELF4, sequence (Q99607 whole entry): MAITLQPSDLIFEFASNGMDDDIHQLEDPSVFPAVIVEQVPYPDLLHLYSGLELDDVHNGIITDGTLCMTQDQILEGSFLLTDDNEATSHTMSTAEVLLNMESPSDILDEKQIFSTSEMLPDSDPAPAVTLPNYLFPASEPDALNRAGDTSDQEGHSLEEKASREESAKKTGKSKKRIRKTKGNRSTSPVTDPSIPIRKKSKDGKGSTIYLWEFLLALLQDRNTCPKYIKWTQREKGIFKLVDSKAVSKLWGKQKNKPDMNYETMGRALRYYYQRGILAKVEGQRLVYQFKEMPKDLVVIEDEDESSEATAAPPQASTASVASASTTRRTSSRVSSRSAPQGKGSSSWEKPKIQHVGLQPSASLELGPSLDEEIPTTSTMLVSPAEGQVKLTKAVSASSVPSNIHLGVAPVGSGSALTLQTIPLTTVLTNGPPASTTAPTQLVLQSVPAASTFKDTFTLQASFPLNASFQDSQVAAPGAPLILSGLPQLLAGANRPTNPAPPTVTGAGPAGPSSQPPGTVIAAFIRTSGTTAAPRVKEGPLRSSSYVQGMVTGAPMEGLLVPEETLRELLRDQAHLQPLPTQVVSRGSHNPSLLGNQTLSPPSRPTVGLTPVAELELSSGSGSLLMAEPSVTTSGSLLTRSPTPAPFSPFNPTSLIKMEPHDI
Outline: as §1

[15] = molecular target: T9, ELK4 (Homo sapiens, UniProt P28324-2 1-405); settings: protein: recombinant; tags: N-terminal GST; dsDNA, one strand shown
T9 sequence: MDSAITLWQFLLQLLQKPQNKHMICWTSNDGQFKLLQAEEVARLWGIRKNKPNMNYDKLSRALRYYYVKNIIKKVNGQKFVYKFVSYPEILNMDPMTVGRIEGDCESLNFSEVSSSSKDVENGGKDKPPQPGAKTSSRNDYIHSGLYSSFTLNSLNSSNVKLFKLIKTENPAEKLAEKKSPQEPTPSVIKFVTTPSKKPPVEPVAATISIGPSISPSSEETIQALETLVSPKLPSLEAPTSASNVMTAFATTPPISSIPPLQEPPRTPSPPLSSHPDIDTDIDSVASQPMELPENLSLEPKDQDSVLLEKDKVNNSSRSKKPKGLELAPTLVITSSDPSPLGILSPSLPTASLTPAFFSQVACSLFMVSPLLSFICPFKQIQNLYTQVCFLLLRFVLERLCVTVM
Outline: as §1

[16] = molecular target: T10, ETV2 (Homo sapiens, UniProt O00321 1-342); settings: protein: recombinant; tags: N-terminal GST; dsDNA, one strand shown
T10 sequence: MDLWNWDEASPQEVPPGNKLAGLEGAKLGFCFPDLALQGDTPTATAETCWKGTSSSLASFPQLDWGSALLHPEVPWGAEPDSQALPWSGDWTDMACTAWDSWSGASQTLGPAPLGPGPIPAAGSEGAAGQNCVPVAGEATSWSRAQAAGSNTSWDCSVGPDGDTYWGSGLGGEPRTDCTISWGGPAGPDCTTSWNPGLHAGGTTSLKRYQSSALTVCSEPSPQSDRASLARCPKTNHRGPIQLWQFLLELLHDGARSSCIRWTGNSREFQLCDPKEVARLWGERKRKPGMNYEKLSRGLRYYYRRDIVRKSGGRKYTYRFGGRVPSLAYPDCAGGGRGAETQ
Outline: as §1

[17] = molecular target: T11, ELF3 (Homo sapiens, UniProt P78545 1-371); settings: protein: recombinant; tags: N-terminal GST; dsDNA, one strand shown
T11 sequence: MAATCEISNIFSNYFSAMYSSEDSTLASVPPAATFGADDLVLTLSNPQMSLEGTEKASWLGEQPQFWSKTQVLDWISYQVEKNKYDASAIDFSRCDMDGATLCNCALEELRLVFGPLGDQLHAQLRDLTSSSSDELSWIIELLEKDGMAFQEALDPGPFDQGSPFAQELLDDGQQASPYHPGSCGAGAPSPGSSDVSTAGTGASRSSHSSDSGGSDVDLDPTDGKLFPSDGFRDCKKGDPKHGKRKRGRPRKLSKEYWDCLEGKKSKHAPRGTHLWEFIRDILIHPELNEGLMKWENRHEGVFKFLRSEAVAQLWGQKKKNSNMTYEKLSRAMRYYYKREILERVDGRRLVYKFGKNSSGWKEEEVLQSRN
Outline: as §1

[18] = molecular target: CRX (Homo sapiens, UniProt O43186 1-299); settings: protein: recombinant; tags: N-terminal GST; dsDNA, one strand shown
CRX, sequence (O43186 whole entry): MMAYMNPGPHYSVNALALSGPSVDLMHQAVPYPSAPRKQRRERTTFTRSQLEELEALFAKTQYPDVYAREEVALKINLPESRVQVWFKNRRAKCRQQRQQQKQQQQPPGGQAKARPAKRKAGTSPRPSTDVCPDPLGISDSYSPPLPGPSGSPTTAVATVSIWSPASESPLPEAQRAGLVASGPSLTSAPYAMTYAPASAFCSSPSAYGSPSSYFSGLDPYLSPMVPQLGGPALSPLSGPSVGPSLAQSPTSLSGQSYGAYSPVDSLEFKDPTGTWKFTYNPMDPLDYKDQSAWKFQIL
Outline: as §1

[19] = molecular target: ETV1 (Homo sapiens, UniProt P50549 1-477); settings: protein: recombinant; tags: N-terminal GST; dsDNA, one strand shown
ETV1, sequence (P50549 whole entry): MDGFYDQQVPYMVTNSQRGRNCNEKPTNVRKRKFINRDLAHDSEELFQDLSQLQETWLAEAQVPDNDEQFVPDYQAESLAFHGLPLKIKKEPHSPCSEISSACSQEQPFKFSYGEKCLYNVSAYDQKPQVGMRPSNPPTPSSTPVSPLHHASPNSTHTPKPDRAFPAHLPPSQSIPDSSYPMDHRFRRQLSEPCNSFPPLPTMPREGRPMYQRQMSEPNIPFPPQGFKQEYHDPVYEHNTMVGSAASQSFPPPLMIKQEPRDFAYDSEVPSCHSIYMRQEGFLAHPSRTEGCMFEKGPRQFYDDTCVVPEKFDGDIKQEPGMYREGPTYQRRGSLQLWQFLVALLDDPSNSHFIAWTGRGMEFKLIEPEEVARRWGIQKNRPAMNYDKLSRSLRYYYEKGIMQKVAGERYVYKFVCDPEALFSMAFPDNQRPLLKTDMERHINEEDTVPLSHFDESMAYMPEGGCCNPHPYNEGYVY
Outline: as §1

In the case of GCCTAC, the binding signal [1] is reported as 1.18 fold enrichment (6-mer frequency, TF over GST control), the binding signal [2] is reported as 1.17 fold enrichment (6-mer frequency, TF over GST control) and the binding signal [3] is reported as 1.28 fold enrichment (6-mer frequency, TF over GST control). The binding signal [4] was 1.25 fold enrichment (6-mer frequency, TF over GST control), the binding signal [5] was 1.21 fold enrichment (6-mer frequency, TF over GST control) and the binding signal [6] was 1.25 fold enrichment (6-mer frequency, TF over GST control). The binding signal [7] was 1.18 fold enrichment (6-mer frequency, TF over GST control), the binding signal [8] was 1.21 fold enrichment (6-mer frequency, TF over GST control) and the binding signal [9] was 1.1 fold enrichment (6-mer frequency, TF over GST control). For the same sequence, the binding signal [10] was 1.2 fold enrichment (6-mer frequency, TF over GST control), the binding signal [11] was 1.16 fold enrichment (6-mer frequency, TF over GST control) and the binding signal [12] was 1.01 fold enrichment (6-mer frequency, TF over GST control). For the same sequence, the binding signal [13] was 1.37 fold enrichment (6-mer frequency, TF over GST control), the binding signal [14] was 1.26 fold enrichment (6-mer frequency, TF over GST control) and the binding signal [15] was 1.38 fold enrichment (6-mer frequency, TF over GST control). The binding signal [16] was 1.16 fold enrichment (6-mer frequency, TF over GST control), the binding signal [17] was 1.1 fold enrichment (6-mer frequency, TF over GST control) and the binding signal [18] was 1.12 fold enrichment (6-mer frequency, TF over GST control). For the same sequence, the binding signal [19] was 1.2 fold enrichment (6-mer frequency, TF over GST control).
